In PubChem BioAssay (NCI) one finds growth data, which are given here for 40 compounds.

The panel holds about 83,000 compounds, 20% with a hit somewhere; the sample as a whole holds those more often.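 Percent growth is the endpoint: 0 to 100 indicates growth inhibition (40 means 60% inhibition), 0 means no net growth, and negative values indicate cell death.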 The source made the active and inactive calls. How the source made its calls: active means growth percent below 10; inactive means the rest.

This assay has as its system HL-60(TB) leukemia. As to the kind of experiment: NCI-60 one-dose screen, 48 h (100 = growth as untreated, 0 = no growth, -100 = all killed). The settings on record: 10 µM unless noted.
For the compound `O=C(NO)c1ccc(Cn2c(=O)n(CCc3ccc(O)cc3)c(=O)c3ccccc32)cc1`, the growth is 89.3% (inactive).
Then `NC1=NN=C(N)C1=Cc1cc2ccccc2n2nnnc12`, with 96.8% (inactive); and `Cc1cc2cc3cc(C)c(N(C)C)cc3[n+](C)c2cc1N(C)C`, with 47% (inactive).
Consider `COc1ccc(Nc2ncc(I)c(NCCCNC(=O)C3CCC3)n2)cc1`, for which the growth is -37.6% (active).
Take `O=[N+]([O-])c1ccc(N/N=C\c2ccc(O)cc2O)nc1`: the growth is 0.875% (active).
For `Cc1onc2c(-c3ccccc3)n[nH]c(=O)c12` the value was 90.2% (inactive); for `C=CCOc1ccc2c(c1)CC[C@@H]1[C@@H]2CC[C@]2(C)C(=O)/C(=N/O)C[C@@H]12`, -28.4% (active); for `COc1ccc(-c2cc(-c3cccs3)n(N=O)c(=O)c2C#N)cc1`, 94.7% (inactive).
Regarding `Cc1cc(=O)n(C(=O)Nc2ccccc2Cl)c2cc(O)ccc12`, the growth was 107% (inactive).
As for `CSCC[C@@H]1C(=O)N(C)[C@H](C(C)(C)C)N1C(=O)c1ccccc1`, the growth was 110% (inactive).
With `CN1C(=O)C2(Nc3cc(Cl)ccc3S2)c2cc(Cl)ccc21` (stereo not given), the growth was 97.8% (inactive).
For the compound `COc1ccc([C@H]2[C@H](C(=O)Nc3cccnc3)c3ccccc3C(=O)N2c2ccccc2)cc1`, the growth is 90.2% (inactive).
Turning to `CCOC(=O)Sc1ncnc2nc[nH]c12`, the growth is 2.99% (active).
Consider `CCc1c(C(=O)Nc2ccc3ccccc3c2)[nH]c(C)c1C(C)=O`, for which the growth is 99.7% (inactive).
In the case of `O=C(O)c1cn(C2CC2)c2cc(N3CCN(C(=O)/C=C/c4ccc(Cl)cc4)CC3)c(F)cc2c1=O`, the growth is 60.4% (inactive).
As for `Cc1nn(-c2ccc([N+](=O)[O-])cc2)c2ncnc(N/N=C/c3ccccc3O)c12`, the growth is -0.479% (active).
Then `CC(C)(C)c1ccc(S(=O)(=O)Oc2ccc(NC(=O)C3CCCCC3)cc2)cc1`, with 59.3% (inactive); and `C/C(=N\NC(=S)N1CC2CCC(CC2)C1)c1ccccn1`, with -22.4% (active); and `Cc1cc(C)cc(NC(=O)Cn2nncc2CN2C(=O)CSC2=O)c1`, with 97.9% (inactive).
Consider `CN(C)c1ccc2oc(=O)c3ccccc3c2c1`, for which the growth was 143% (inactive).
On to `CC(=O)OC[C@H]1O[C@H](OC(C)=O)[C@H](NC(=O)/C=C/CCl)[C@@H](OC(C)=O)[C@@H]1OC(C)=O`, for which the growth was 96.4% (inactive).
Regarding `C=C1c2nc3ccccc3n2C=C(c2ccc(Cl)cc2)N1Cc1ccc(OC)cc1`, the growth is 53% (inactive).
Take `O=C(/C=C/c1cn(-c2ccccc2)nc1-c1ccccc1)CCC(=O)NO`: the growth was 98.3% (inactive).
As to `O=Nc1c(-c2c(O)[nH]c3ccc([N+](=O)[O-])cc23)[nH]c2ccc(O)cc12`, the growth is 3.67% (active).
Turning to `CC(C)(CCCN=C(N)Nc1ccc(Cl)cc1)c1ccc(F)cc1`, the growth is 93.4% (inactive).
For `c1ccc(-c2nn(-c3ccccc3)[n+](-c3cccc4ccccc34)n2)cc1` the value was -25.8% (active); for `COc1ccccc1CNCCCN1C(=O)c2ccc3c4c(ccc(c24)C1=O)C(=O)N(CCCNCCCCN)C3=O`, -42% (active).
In the case of `O=C(O)c1ccccc1C(=O)c1ccc(I)cc1`, the growth is 93.1% (inactive).
In the case of `O=C1NC(=O)C(Cc2ccc(OCc3ccc(-c4cc(F)c(F)c(F)c4)cc3)cc2)S1` (stereo not given), the growth was 106% (inactive).
`COC(=O)/C=C/C(=O)c1cc(C)cc(C)c1O`: the growth was 86.6% (inactive).
Consider `COc1ccc(/C=C2\N=C(c3ccccc3)N(C(=O)c3ccccc3O)NC2=O)cc1`, for which the growth is -10.5% (active).
For `CCN(CC)Cc1cc(Nc2cc(C(F)(F)F)c(C#N)c3nc4ccccc4n23)ccc1O` the value was -10.9% (active).
On to `CC(C)CCOC(=O)c1ccccc1`, for which the growth is 101% (inactive).
With `C/C(=N\NC(=O)c1ccncc1)c1ccc(N)cc1`, the growth is 90.2% (inactive).
For `Cc1ccc(OC(=O)c2ccccc2)cc1` the value was 103% (inactive); for `O=C(O)c1cccc([N+](=O)[O-])c1O`, 78.2% (inactive); for `CC[n+]1c(/C=C/c2ccc(N3CCCC3)cc2)cccc1/C=C/c1ccc(N2CCCC2)cc1`, -20.8% (active).
Then `O=C1c2ccccc2OC=C(c2ccccc2)N1CCCCN1CCCCC1`, with 58.1% (inactive).
As to `Cc1n[nH]c(=O)n(/N=C\c2c[nH]c3ccccc23)c1=O`, the growth is 89.1% (inactive).
On to `O=[N+]([O-])c1cc(Cl)c2[nH]c3c(Cl)cc([N+](=O)[O-])cc3c2c1`, for which the growth is -28.5% (active).
